The panel holds about 83,000 compounds, 20% with a hit somewhere; the sample as a whole holds those more often.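 Method: cells in 96-well plates; compound added at one concentration; 48 h incubation; percent growth measured; values under 10 scored active.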 A number with no mark means an inactive call. Calls of active or inactive are those of the source.
Legend:
Assay in all cases: NCI-60 one-dose screen, 48 h (100 = growth as untreated, 0 = no growth, -100 = all killed)
Details in all cases: 10 µM unless noted
[1] = system: NCI-H23 lung
[2] = system: NCI-H226 lung
[3] = system: NCI-H322M lung
[4] = system: HOP-62 NSCLC
[5] = system: NCI-H460 lung
[6] = system: HOP-92 NSCLC
[7] = system: NCI-H522 lung
[8] = system: A549/ATCC NSCLC
[9] = system: 786-0 renal
[10] = system: COLO 205 colon

SMILES	growth [1]	growth [2]	growth [3]	growth [4]	growth [5]	growth [6]	growth [7]	growth [8]	growth [9]	growth [10]
Cc1ccc(S(=O)(=O)c2nc(-c3ccc(F)cc3)oc2S(C)(=O)=O)cc1	71.2%	83.6%	95.9%	99.8%	101%	63%	61%	96.4%	80.6%	95.1%
Clc1ccc2c(N/N=C/c3c[nH]c4ccccc34)ccnc2c1	-88.2% (active)	-52.1% (active)	-89.9% (active)	-75.1% (active)	-87.2% (active)	-88.7% (active)	-77.6% (active)	-24.3% (active)	-89.8% (active)	-85.4% (active)
Cc1cc(=O)[nH]c(O)c1C#N	100%	101%	98.1%	94.8%	108%	97.4%	101%	103%	103%	107%
CN1CCN(CCCCCC(=O)Nc2nc(-c3cccc(NS(=O)(=O)c4cccc5c(N(C)C)cccc45)c3)cs2)CC1	65.2%	85.9%	96%	90.3%	79.3%	32.4%	91.8%	70.9%	79%	82.4%
CCc1cc2c(cc1Cl)nc1c(=O)[nH]c(=O)nc-1n2CCOCC(C)(C)C	72.1%	41.2%	63.7%	104%	56.4%	110%	70.5%	75.5%	81.1%	58.2%
CC1(C)CC[C@]2(C(=O)O)CC[C@]3(C)C(=CC[C@@H]4[C@@]5(C)CC[C@H](NOCCCN)C(C)(C)[C@@H]5CC[C@]43C)[C@@H]2C1	91.1%	90.3%	94%	102%	73.3%	62.3%	97.2%	77.9%	98.6%	19.6%
Cc1cc(Br)ccc1-n1cc(C#N)c(N)c1C(=O)c1ccc(Br)cc1	92.7%	97.7%	104%	103%	113%	94.2%	99.6%	105%	93.5%	118%
CC1=C(C)C(=O)C(Nc2ccc3c(c2)OCCO3)=C(Br)C1=O	85.2%	85.6%	102%	97.6%	102%	68.2%	96.9%	107%	105%	126%
C#CCOc1ccccc1C(OC(=O)c1ccccc1)C(=O)NC(C)(C)C(C)(C)C (stereo not given)	82.4%	82.1%	90.4%	88.4%	89.7%	71%	73.4%	74%	84.7%	85.1%
O=C1Nc2ccccc2/C1=C/c1ccc(OCC(=O)c2ccccc2)cc1	101%	89%	98%	99.7%	102%	97.1%	104%	99.5%	107%	117%
Cn1cc(-c2nc(N)nnc2-c2c[nH]c3ccc(Br)cc23)c2cc(F)ccc21	93.3%	96.6%	86.1%	103%	97.7%	98.7%	89.1%	103%	98.3%	103%
O=C(NNc1nc2cc(F)cc(F)c2n2cccc12)c1cccnn1	21.7%	-3.91% (active)	28.4%	28.2%	6.92% (active)	75.4%	0.0735% (active)	17.5%	14.3%	16.3%
CC(C)NC(=O)c1cc(-c2ccc(NC(=O)Nc3ccc(F)c(C(F)(F)F)c3)cc2)nc2cccnc12	93.2%	94.8%	107%	80.8%	86.4%	90.1%	87.4%	86.8%	88.3%	114%
O=C(COc1ccc(/C=C2\C(=O)Nc3ccc(Cl)cc32)cc1)Nc1ccc(Cl)cc1	59.7%	74%	74.3%	63.2%	23.7%	93.5%	45.3%	57%	68.3%	90.5%
O=C1[C@@H]2Cc3c([nH]c4ccccc34)[C@H](c3ccc(Cl)cc3)N2C(=O)CN1C1CCN(Cc2ccccc2)CC1	74.1%	70.5%	59.2%	75.7%	34.4%	41.4%	84.6%	38.8%	68.1%	53.4%
NC(=O)c1ncn2c(=O)n(CCF)nnc12	94.5%	68.5%	78%	53.5%	54.9%	99.3%	82.7%	99%	61.3%	57.4%
Cn1cc(-c2cc3ncnc(Nc4ccc(CC(=O)Nc5nc(C(C)(C)C)cs5)cc4)c3s2)cn1	47.5%	32.9%	43.8%	93.1%	54.3%	85%	36.9%	46.4%	34.4%	65.8%
CC(=O)c1cc(C(=O)N2c3ccccc3Sc3ccccc32)n2c1ccc1ccccc12	79.1%	60.4%	89.9%	56%	37.9%	85.2%	-1.14% (active)	59%	60.6%	40%
O=C(CCCCCCN1CC(=O)N2[C@@H](c3ccc(Cl)s3)c3[nH]c4ccccc4c3C[C@H]2C1=O)NO	41.1%	68.6%	46%	61.5%	39.4%	34.6%	3.19% (active)	73.4%	81.1%	54%
Cn1c2nc3ccccc3c-2cc2ccccc21	44.9%	53%	4.32% (active)	51.3%	13.4%	57.2%	41.6%	28.4%	38%	26%
N#C/C(=C\c1ccc(-c2ccc(Cl)c(Cl)c2)o1)C(=O)Nc1ncc(Cc2ccc(Cl)cc2)s1	38.2%	73.6%	33%	72.1%	-42.4% (active)	81.5%	47.1%	11.6%	11.4%	55.8%
O=C(/C=C/c1cccc(F)c1)c1cccc(OCCCCOc2cccc(C(=O)/C=C/c3cccc(F)c3)c2)c1	102%	103%	102%	114%	100%	139%	93.4%	104%	106%	117%
COC(=O)CNC(=O)c1cccc(-c2cc(=O)c3c(OC)c(OC)c(OC)cc3o2)c1	98.1%	95.8%	85.4%	119%	98.7%	67.6%	99.6%	101%	104%	114%
C/C(CC1(O)C(=O)Nc2ccccc21)=N\O (stereo not given)	101%	98%	102%	95.2%	101%	93.9%	91.3%	102%	101%	103%
Brc1ccc(-c2cc(-c3ccc4c(c3)OC=CO4)n[nH]2)s1	87.4%	95.1%	96.2%	82%	96.4%	99.7%	73.8%	89.9%	104%	97.1%
